79 compounds from the supplement of paper PMC5407854, “Inhibitor of ppGalNAc-T3-mediated O-glycosylation blocks cancer cell invasiveness and lowers FGF23 levels” (eLife, 2017) can be followed below.

SMILES strings stand for the structures. In all, about 1,700 compounds were measured (“T3 sensor activation Q score (MG/GFP ratio z-score vs DMSO controls)”: median about 0.25, highest 2% from about 1.9 on). For the sample, the highest values were picked, then their nearest neighbours and some compounds at random.

The test has as its system ppGalNAc-T3 sensor. The experiment in a line: T3 sensor activation Q score (MG/GFP ratio z-score vs DMSO controls) (SD units); higher = more sensor activation (inhibition of ppGalNAc-T3 glycosylation). To be noted: HEK293 sensor cells; 10 µM; 6 h. Here is the method: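 Cells were treated with compound at 10 uM for 6 h, then MG/GFP ratio was read by flow cytometry (10,000 cells per well, duplicate wells). Q = (R - R_neg)/SD_neg relative to DMSO vehicle controls; the signal rises when the glycosyltransferase is inhibited.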
`C=CCNC(=S)NCC=C`: the “T3 sensor activation Q score” value was 0.35.
With `CCOC(=O)c1nn(C)c2[nH]c(=O)n(C)c(=O)c12`, the “T3 sensor activation Q score” value was found to be 0.15.
With `CC1CC(C)(C)NC2(CCCC2)N1` (centres undefined) the figure was -0.6.
The result for `NC(N)=Nc1ccc(N=C(N)N)cc1` reads 0.3; that for `c1ccc(-c2nc[nH]c2-c2ccccc2)cc1`, 0.1.
Turning to `COc1cc(Nc2c(C#N)cnc3cc(OCCCN4CCN(C)CC4)c(OC)cc23)c(Cl)cc1Cl`, the “T3 sensor activation Q score” value was 1.
Consider `NCCN1CCNCC1`, for which the “T3 sensor activation Q score” value was found to be 1.85.
With `Cn1c(=O)c2c(nc(Oc3ccccc3)n2C)n(C)c1=O` the figure was 0.7; with `Cn1c(=O)c2[nH]c(N3CCCCC3)nc2n(C)c1=O`, 1.9; with `NC(=O)c1cc(C(N)=O)nc(Cl)n1`, -0.8.
With `Cc1ccc(C(=O)Nc2ccc(CN3CCN(C)CC3)c(C(F)(F)F)c2)cc1C#Cc1cnc2cccnn12` the figure was 1.9.
The result for `O=C(O)C1OCC2(CO1)COC(C(=O)O)OC2` (centres undefined) reads 0.6; that for `Cn1c(=O)c2c(nc(N3CCCCC3)n2C)n(C)c1=O`, -0.65.
On to `Nc1c(Cl)ncnc1NCCO`, for which the “T3 sensor activation Q score” value is 0.55.
As for `Cc1c(CCO)c(=O)n2n1CCCC2`, the “T3 sensor activation Q score” value came out at -0.55.
The result for `O=C1OC(CN(Cc2ccccc2)Cc2ccccc2)CN1/N=C/c1ccc([N+](=O)[O-])o1` (centres undefined) reads -0.6.
Turning to `CC(C)(C)c1ccc(C(=O)N2CCOC23CCCCC3)cc1`, the “T3 sensor activation Q score” value worked out at 1.85.
The result for `COc1ccc(Br)c2c1C(=O)CC2` reads -1.4.
With `CCOC(=O)/C=C/c1ccc(C(=O)OCC)[nH]1` the figure was -1.5; with `N#CC1C=Cc2c(ccc3ccccc23)N1C(=O)c1ccccc1` (centres undefined), 2.65; with `CC(C)NC(=O)c1ccc(C(C)C)cc1`, -0.3.
The result for `CN(C)CCCN1c2ccc3ccccc3c2Sc2cccc(Cl)c21` reads -0.4; that for `Clc1nnc2c3ccccc3ccn12`, 0.05.
Take `Cc1cccc(C)c1NC(=O)Nc1ccc(S(N)(=O)=O)cc1`: the “T3 sensor activation Q score” value is 1.6.
With `CC(=O)[C@@]1(O)[C@H](C)C[C@H]2[C@@H]3C=C(C)C4=Cc5c(cnn5-c5ccccc5)C[C@]4(C)[C@H]3[C@@H](O)C[C@@]21C` the figure was 5; with `CCOC(=O)Cc1csc2nc(-c3ccccc3)nn12`, 0.25.
With `Nc1ccc(C(=O)Nc2ccc(NC(=O)c3ccco3)c(O)c2)cc1` the figure was 1.85; with `COC(=O)CC1(C(=O)OC)Nc2cc(Cl)c(Cl)cc2S(=O)(=O)N1O` (centres undefined), 0.7; with `COC(=O)c1c[n+]([O-])ccc1OC`, -0.5.
The result for `O=C(CC1C=Cc2ccccc2N1C(=O)c1ccccc1)c1ccccc1` (centres undefined) reads -1.4; that for `O=S1(=O)CSCS(=O)(=O)C1`, -0.85.
As for `CCOC(=O)/C(C#N)=C1\SS/C(=C(/C#N)C(=O)OCC)S1`, the “T3 sensor activation Q score” value worked out at 0.55.
The result for `Cc1c(NC(=O)Nc2c(Cl)cccc2Cl)c(=O)n(-c2ccccc2)n1C` reads 0.1.
`CN1C(=C=Cc2cc(I)c(O)c(I)c2)C(C)(C)c2ccccc21`: the “T3 sensor activation Q score” value stood at 1.9.
For the compound `Cn1c(CO)cnc1-c1ccccc1`, the “T3 sensor activation Q score” value came out at 0.3.
The result for `Nc1cc(=O)[nH]c2ncnn12` reads -0.15.
With `Cc1cc(C)n2c(C)nnc2c1` the figure was 1.85; with `O=C(O)C(=O)Nc1ncn[nH]1`, -1.75; with `Cc1cc(NC(=O)NC(=O)c2ccccc2NC(=O)C(C)N)ccc1Oc1ncc(Br)cn1` (centres undefined), 4.35.
With `NC1=C(O)C(=O)C(c2ccccc2)O1` (centres undefined) the figure was 0.05.
Take `COCC(=O)OC1CCn2c1nc1c2C(=O)C(C)=C(NC(C)=O)C1=O` (centres undefined): the “T3 sensor activation Q score” value turned out to be -0.35.
With `CCOC(=O)c1c(O)cc(C)[nH]c1=O` the figure was -0.85; with `C[C@@H]1C[C@H]2OC(=O)[C@@]3(C)CCC[C@@](C)([C@@H]23)[C@@]1(O)CCc1ccoc1`, 0.2; with `COc1c(C=O)c2c(c(OC)c1OC)-c1ccc(OC)c(=O)cc1C(NC(C)=O)CC2` (centres undefined), 4.1.
The result for `CS/C(=N\S(=O)(=O)c1ccccc1)NNC(=O)c1c(-c2c(Cl)cccc2Cl)noc1C` reads 0.65.
The result for `O=C(COc1cc(Cl)c(Cl)cc1Cl)Nc1ccc([N+](=O)[O-])cc1Cl` reads -0.3; that for `CC(C)=CCC/C(C)=C\C(N)=O`, 0.2.
Consider `CCCc1nc2c([nH]1)c(=O)n(C)c(=O)n2C`, for which the “T3 sensor activation Q score” value worked out at -0.95.
The result for `CCOC(=O)c1cc(-c2ccccc2)nc2ccc(C)cc12` reads 0.8; that for `Cn1c(N)c(C(=O)/C=C/c2ccccc2)c(=O)[nH]c1=O`, 1.7; that for `O=C1c2ccccc2NC(c2cc(Cl)cc(Cl)c2O)N1CCc1ccccn1` (centres undefined), 0.55.
The result for `O=C(N(c1ccccc1)c1ccccc1)N(c1ccccc1)c1ccccc1` reads 1.
The result for `CNNCc1ccc(C(=O)NC(C)C)cc1` reads 1.85; that for `COc1cc2c(Nc3ccc(Br)cc3F)ncnc2cc1OCC1CCN(C)CC1`, 2.1; that for `CC(C)c1ncc(CO)n1Cc1c(Cl)cccc1Cl`, 1.85.
For `O=C(/C=C/c1ccccc1)CC(c1ccccc1)N1CCOCC1` (centres undefined), the “T3 sensor activation Q score” value is 0.15.
With `CCCN(CCC)CC(=O)N1CC(=O)Nc2ccccc21` the figure was 0.55.
With `C#CCOCC1CN(c2ccccc2)C(=O)O1` (centres undefined) the figure was 1.9; with `N#CC1=CC2CN(Cc3ccccc3)C1C1C(=O)N(c3ccccc3)C(=O)C21` (centres undefined), 0.45.
The result for `CC1CC=C(O)C12OCC(C)(C)CO2` (centres undefined) reads -0.05.
For `CCOC(=O)c1cc2c(OC)c(OC)ccc2c2[nH]cc(C#N)c(=O)c12`, the “T3 sensor activation Q score” value is 0.7.
With `Cc1ccn2c(C(C)O)nnc2c1` (centres undefined) the figure was 0.05.
The result for `OCc1ncccc1O` reads -0.75.
With `CCCCCCCC1(C)NC(=O)NC1=O` (centres undefined) the figure was -1.9; with `Cc1ccc(-n2nnnc2-c2cccnc2)cc1`, -0.15.
With `CCOC(=O)N1CCN(Cc2c(O)ccc3ccccc23)CC1`, the “T3 sensor activation Q score” value was determined as -0.95.
The result for `CCOC(=O)Nc1cc2c(c(N)n1)N=C(c1ccccc1)CN2` reads 4; that for `CCOC(=O)c1nn(-c2ccccc2)cc1O`, 0.05.
The result for `ClCC(CNCc1ccccc1)c1ccccc1` (centres undefined) reads 0.35.
Turning to `CC(C)CC(NC(=O)OCc1ccccc1)C(=O)NC(Cc1c[nH]c2ccccc12)C(=O)O` (centres undefined), the “T3 sensor activation Q score” value was -0.85.
The result for `C=CCN=C(NC#N)SC` reads 0.05; that for `CC1(C)OC2C(CO)OC(n3cnc4c(=S)nc[nH]c43)C2O1` (centres undefined), 0.4; that for `CCCNC(=O)c1ccc(S(N)(=O)=O)cc1`, 0.65.
Turning to `O=c1[nH]cnc2c1ncn2Cc1ccc([N+](=O)[O-])cc1`, the “T3 sensor activation Q score” value turned out to be 0.15.
The result for `Cc1ccc(N=Nc2c(O)c3ccccc3[nH]c2=O)c(S(=O)(=O)N(C)C)c1` reads 0.95; that for `CCc1noc2cc(-c3ccccc3)n(C)c(=O)c12`, 0.35; that for `O=C(O)c1cccc2c1C(=O)c1cccc3snc-2c13`, -0.15.
For the compound `Cn1c(=O)c2c(nc(Cc3ccccc3)n2C)n(C)c1=O`, the “T3 sensor activation Q score” value turned out to be 1.9.
The result for `CCOC(=O)Nc1csnn1` reads -0.7.
